Assay results reported in PubChem BioAssay (Tox21).
Inconclusive results are not listed. Where a call stands in place of a potency, no number is given. Values without a mark were called inactive. Calls of active or inactive are those of the source. Calls follow the shape of the dose curve; as a rule, active = well fitted curve in the direction sought with a large enough effect in the repeat runs; inconclusive = weak or mixed curves; inactive = no such curve, though single readings can be large; an effect the other way counts as inactive or inconclusive.

Biological target: Luciferin 4-monooxygenase (Photinus pyralis) (UniProt P08659)
Sequence (P08659 whole entry, looked up): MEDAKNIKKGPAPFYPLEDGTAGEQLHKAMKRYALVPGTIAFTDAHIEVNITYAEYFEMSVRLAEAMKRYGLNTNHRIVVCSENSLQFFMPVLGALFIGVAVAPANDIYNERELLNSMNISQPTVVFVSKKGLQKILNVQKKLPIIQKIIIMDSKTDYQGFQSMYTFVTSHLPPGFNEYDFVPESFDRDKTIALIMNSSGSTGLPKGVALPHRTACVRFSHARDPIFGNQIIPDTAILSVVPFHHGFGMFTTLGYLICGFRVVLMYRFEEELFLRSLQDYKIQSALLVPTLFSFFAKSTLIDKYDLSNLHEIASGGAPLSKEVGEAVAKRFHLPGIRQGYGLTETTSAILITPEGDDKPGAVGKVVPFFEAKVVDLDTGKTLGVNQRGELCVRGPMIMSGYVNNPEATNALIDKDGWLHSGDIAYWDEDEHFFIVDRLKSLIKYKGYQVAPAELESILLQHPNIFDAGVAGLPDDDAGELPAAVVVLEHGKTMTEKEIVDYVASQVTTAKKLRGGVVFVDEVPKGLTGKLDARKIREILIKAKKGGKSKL
Assay: qHTS assay to identify small molecule inhibitors of firefly luciferase (AID 1224835); also: nearly all actives have a fitted effect of over 25% in size
Conditions: purified P. pyralis luciferase, luminescence inhibition; series mostly up to 115 µM
Summary of the method: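 Quantitative HTS format; KM concentrations of both substrates. Purified P. pyralis FLuc activity quantified from luminescence images.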

| Compound | Potency |
| --- | --- |
| CCC(=O)Nc1ccc(O)cc1 | inactive |
| CC(CNC1CCCCC1)OC(=O)c1ccccc1 (configuration not stated) | inactive |
| CN1CCN(c2c(F)cc3c(=O)c(C(=O)O)cn(CCF)c3c2F)CC1 | inactive |
| O=CCCc1ccccc1 | inactive |
| CCCc1c2oc(C(=O)O)cc(=O)c2cc2c(=O)cc(C(=O)O)n(CC)c12 | inactive |
| C=CCCCCCCCCO | inactive |
| CCCCCCCCCC#N | inactive |
| Clc1cccc(-c2cc(Cl)cc(Cl)c2)c1 | inactive |
| CCCCNc1cc(C(=O)O)cc(S(N)(=O)=O)c1Oc1ccccc1 | inactive |
| O=Cc1ccc(O)c(O)c1O | inactive |
| CC/C=C\CCOC(=O)C(C)C | inactive |
| FC(F)(F)C(Cl)(Cl)Cl | inactive |
| NC(=O)Cc1cccc(C(=O)c2ccccc2)c1N | inactive |
| O=C1CCCCC1C1CCCCC1 (configuration not stated) | inactive |
| CN1CCN(C2=Nc3cc(F)ccc3Cc3ccccc32)CC1 | inactive |

System: not listed separately
Assay: qHTS assay to identify small molecule agonists of the constitutive androstane receptor (CAR) signaling pathway - cell viability counter screen (AID 1224836); also: nearly all actives have a fitted effect of over 45% in size
Conditions: HepG2-CYP2B6-hCAR viability, CellTiter-Fluor, 23 h, PK11195 added to every well; series mostly up to 92.4 µM
Summary of the method: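 Viability read-out: CellTiter-Fluor fluorescence after 23 h compound exposure at 37 C/5% CO2 in double-stable HepG2-CYP2B6-hCAR cells, with PK11195 present at 0.75 uM final; compounds tested in 15-point titration.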

| Compound | viability change, negative = cytotoxic | Potency |
| --- | --- | --- |
| C[C@@H]1CN(c2c(F)c(N)c3c(=O)c(C(=O)O)cn(C4CC4)c3c2F)C[C@H](C)N1 | -2.59% [at 19 µM] |  |
| COc1nc(C)nc(NC(=O)NS(=O)(=O)c2ccccc2OCCCl)n1 |  | inactive |
| Cc1ccsc1C(=CCCN1CCC[C@@H](C(=O)O)C1)c1sccc1C |  | inactive |
| C=CCCC=C |  | inactive |
| CN1C(=O)CC(c2ccccc2)C1=O (configuration not stated) |  | inactive |
| O=C(O)c1cccc(Cl)c1Cl |  | inactive |
| OCC(CBr)(CBr)CBr |  | inactive |
| CCC(=O)c1ccc2c(c1)N(CCCN(C)C)c1ccccc1S2 |  | inactive |
| CC(C)(C)c1ccc(OC(=O)c2ccccc2O)cc1 |  | inactive |
| CN(C)C(=O)NC1(c2ccccc2)CCN(CCC[C@]2(c3ccc(Cl)c(Cl)c3)CCCN(C(=O)c3ccccc3)C2)CC1 | -28.7% [at 19 µM] |  |
| Oc1ccccc1F |  | inactive |
| CC(C)(C)C1CCCCC1=O (configuration not stated) |  | inactive |
| C/C(=N\O)[C@@H](C)NCC(C)(C)CN[C@H](C)/C(C)=N/O |  | inactive |
| Cc1nc(N)nc(N)c1-c1ccc(Cl)c(Cl)c1 |  | inactive |
| CC1(O)CSC(C)(O)CS1 (configuration not stated) |  | inactive |
| CCN(CC)CCOc1ccc(Cc2ccccc2)cc1 |  | inactive |
| CN1CCN(N)CC1 |  | inactive |
| O=S(=O)(O)C(F)(F)F |  | inactive |
| COC(=O)C(C)O (configuration not stated) |  | inactive |

| Compound | viability change, negative = cytotoxic | Potency |
| --- | --- | --- |
| CCOc1ccc(NS(=O)(=O)c2ccc(N)cc2)nn1 |  | inactive |
| Cc1ccc(C(C)C)cc1O |  | inactive |
| CCCCCCn1c(=O)c2c(ncn2C)n(C)c1=O |  | inactive |
| CCC(=O)Nc1ccc(O)cc1 |  | inactive |
| CC(CNC1CCCCC1)OC(=O)c1ccccc1 (configuration not stated) |  | inactive |
| CN1CCN(c2c(F)cc3c(=O)c(C(=O)O)cn(CCF)c3c2F)CC1 |  | inactive |
| O=CCCc1ccccc1 |  | inactive |
| CCCc1c2oc(C(=O)O)cc(=O)c2cc2c(=O)cc(C(=O)O)n(CC)c12 |  | inactive |
| C=CCCCCCCCCO |  | inactive |
| CCCCCCCCCC#N |  | inactive |
| Clc1cccc(-c2cc(Cl)cc(Cl)c2)c1 |  | inactive |
| CCCCNc1cc(C(=O)O)cc(S(N)(=O)=O)c1Oc1ccccc1 |  | inactive |
| O=Cc1ccc(O)c(O)c1O |  | inactive |
| CC/C=C\CCOC(=O)C(C)C |  | inactive |
| FC(F)(F)C(Cl)(Cl)Cl |  | inactive |
| NC(=O)Cc1cccc(C(=O)c2ccccc2)c1N |  | inactive |
| O=C1CCCCC1C1CCCCC1 (configuration not stated) |  | inactive |
| CN1CCN(C2=Nc3cc(F)ccc3Cc3ccccc32)CC1 |  | inactive |
